According to PubChem BioAssay (EPA / NIEHS):
Several values for one entry are separate records, joined by “and”; a condition that tells them apart may be missing. Equal values may be shown once. Inconclusive results are not listed. Some compounds were tested as several samples or in several runs, with calls that do not always agree. Activity calls are given as the source filed them. The calls were made as follows, unless noted: active = hit-call score of the fitted dose curve at least 0.9, where 1 is the maximum; inactive = score below 0.9.

Key:
[1] = BSK_4H_Eotaxin3: BioMAP Diversity Plus: 4H Assay for Eotaxin 3 Biomarker Activity (AID 2283000); conditions: primary human endothelial cells (HUVEC); actives raise or lower the signal;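 as to outcome: CCL26 protein level quantified by ELISA in parallel with SRB cytotoxicity check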
Summary of the method: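 Readout is Eotaxin-3 (CCL26) level by ELISA in primary human umbilical vein endothelial cells harvested 24 h after chemical exposure; activity fitted in both directions against DMSO control.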

[2] = target: human Peroxisome Proliferator-activated Receptor alpha (PPARa), PPARA (gene 5465) (UniProt Q07869); assay: ATG_PPARa_TRANS: Attagene TRANS-FACTORIAL HepG2 Assay for human Peroxisome Proliferator-activated Receptor alpha (PPARa) (AID 2283001; active = hit-call score of the fitted dose curve at least 0.9, where 1 is the maximum;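 as to AC50: potency for gain of reporter signal over DMSO so agonist or activator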)
human Peroxisome Proliferator-activated Receptor alpha (PPARa), PPARA (gene 5465), sequence (Q07869 whole entry, looked up): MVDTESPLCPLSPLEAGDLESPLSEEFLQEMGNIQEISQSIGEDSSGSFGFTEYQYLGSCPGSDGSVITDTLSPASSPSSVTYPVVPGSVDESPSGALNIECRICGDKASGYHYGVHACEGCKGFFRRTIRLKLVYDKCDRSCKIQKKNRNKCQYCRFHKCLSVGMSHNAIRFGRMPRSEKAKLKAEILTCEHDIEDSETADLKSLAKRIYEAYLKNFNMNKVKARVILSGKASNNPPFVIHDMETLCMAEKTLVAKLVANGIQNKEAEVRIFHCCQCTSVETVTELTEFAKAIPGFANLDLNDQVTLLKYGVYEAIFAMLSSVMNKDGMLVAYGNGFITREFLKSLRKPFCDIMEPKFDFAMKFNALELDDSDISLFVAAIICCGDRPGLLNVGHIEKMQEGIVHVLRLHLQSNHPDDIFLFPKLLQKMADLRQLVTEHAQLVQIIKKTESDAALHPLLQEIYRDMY
Summary of the method: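 HepG2, transient MRTU transfection, 24 h treatment. RT-PCR → FAM labelling → capillary electrophoresis. Fit vs DMSO, positive direction.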

[3] = target: human Peroxisome Proliferator-activated Receptor delta (PPARd), PPARD (gene 5467) (UniProt Q03181); assay: ATG_PPARd_TRANS: Attagene TRANS-FACTORIAL HepG2 Assay for human Peroxisome Proliferator-activated Receptor delta (PPARd) (AID 2283002; active = hit-call score of the fitted dose curve at least 0.9, where 1 is the maximum)
human Peroxisome Proliferator-activated Receptor delta (PPARd), PPARD (gene 5467), sequence (Q03181 whole entry, looked up, the tested form may be a part): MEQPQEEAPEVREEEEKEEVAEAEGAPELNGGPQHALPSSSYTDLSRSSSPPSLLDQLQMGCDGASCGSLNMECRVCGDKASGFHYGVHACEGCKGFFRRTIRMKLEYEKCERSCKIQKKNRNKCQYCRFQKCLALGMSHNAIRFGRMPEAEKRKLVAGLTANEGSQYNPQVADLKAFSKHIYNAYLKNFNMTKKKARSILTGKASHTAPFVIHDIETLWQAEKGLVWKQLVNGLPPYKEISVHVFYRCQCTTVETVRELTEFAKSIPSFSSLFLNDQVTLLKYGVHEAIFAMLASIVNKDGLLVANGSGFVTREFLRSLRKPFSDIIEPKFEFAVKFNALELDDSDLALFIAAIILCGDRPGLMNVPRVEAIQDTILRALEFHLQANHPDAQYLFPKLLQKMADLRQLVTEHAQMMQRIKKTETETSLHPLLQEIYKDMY
Summary of the method: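 HepG2 cells transiently transfected with GAL4-UAS multiplexed reporter units driven by exogenous chimeric NR-GAL4 proteins; 24 h compound exposure. Reporter mRNA measured by RT-PCR, 6-FAM primer extension, HpaI digestion and capillary electrophoresis; gain of signal fitted relative to DMSO.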

[4] = read-out: Intercellular Adhesion Molecule 1 (ICAM1), ICAM1 (gene 3383); assay: BSK_3C_ICAM1: BioMAP Diversity Plus: 3C Assay for Intercellular Adhesion Molecule 1 (ICAM1) Biomarker Activity (AID 2283003); conditions: primary human endothelial cells (HUVEC); actives raise or lower the signal
Summary of the method: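 Chemicals are dosed onto primary human umbilical vein endothelium (3C system). After 24 h, ICAM-1 is measured by ELISA, and responses are fitted bidirectionally relative to DMSO.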

[5] = BSK_3C_Proliferation: Cell Proliferation Assessment in the BioMAP Diversity Plus: 3C Assay (AID 2283006); conditions: primary human endothelial cells (HUVEC);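 as to AC50: potency may reflect either rise or fall in cell number versus DMSO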
Summary of the method: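 Cells (human umbilical vein endothelial, sub-confluent) receive test chemical; after 48 h they are fixed in 10% trichloroacetic acid, stained with 0.1% SRB and read at 560 nm. Activity is referenced to DMSO, fitting increases and decreases.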

[6] = target: Nuclear receptor subfamily 1 group I member 2 (Homo sapiens) (UniProt O75469); assay: ATG_PXR_TRANS: Attagene TRANS-FACTORIAL HepG2 Assay for human Pregnane X Receptor (PXR) (AID 2283008; active = hit-call score of the fitted dose curve at least 0.9, where 1 is the maximum)
Nuclear receptor subfamily 1 group I member 2 (Homo sapiens), sequence (O75469 whole entry, looked up, the tested form may be a part): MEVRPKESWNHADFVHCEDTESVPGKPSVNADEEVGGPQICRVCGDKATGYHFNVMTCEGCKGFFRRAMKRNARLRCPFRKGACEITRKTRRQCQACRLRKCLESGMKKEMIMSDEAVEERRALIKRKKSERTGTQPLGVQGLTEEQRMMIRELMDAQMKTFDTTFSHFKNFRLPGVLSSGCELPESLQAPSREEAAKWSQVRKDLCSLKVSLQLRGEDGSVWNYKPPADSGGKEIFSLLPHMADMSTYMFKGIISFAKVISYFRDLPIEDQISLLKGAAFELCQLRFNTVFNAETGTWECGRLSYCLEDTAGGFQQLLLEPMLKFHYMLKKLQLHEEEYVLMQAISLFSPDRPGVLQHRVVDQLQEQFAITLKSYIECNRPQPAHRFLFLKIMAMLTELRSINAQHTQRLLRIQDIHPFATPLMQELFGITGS
Summary of the method: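 Transactivation by exogenous PXR–GAL4 fusion measured as reporter transcript induction after 24 h compound treatment of transfected human HepG2 cells. Read-out via RT-PCR and capillary electrophoresis of labelled fragments, fitted upward relative to DMSO.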

[7] = target: human Retinoic Acid Receptor gamma (RARg), RARG (gene 5916) (UniProt P13631); assay: ATG_RARg_TRANS: Attagene TRANS-FACTORIAL HepG2 Assay for human Retinoic Acid Receptor gamma (RARg) (AID 2283009; active = hit-call score of the fitted dose curve at least 0.9, where 1 is the maximum)
human Retinoic Acid Receptor gamma (RARg), RARG (gene 5916), sequence (P13631 whole entry, looked up, the tested form may be a part): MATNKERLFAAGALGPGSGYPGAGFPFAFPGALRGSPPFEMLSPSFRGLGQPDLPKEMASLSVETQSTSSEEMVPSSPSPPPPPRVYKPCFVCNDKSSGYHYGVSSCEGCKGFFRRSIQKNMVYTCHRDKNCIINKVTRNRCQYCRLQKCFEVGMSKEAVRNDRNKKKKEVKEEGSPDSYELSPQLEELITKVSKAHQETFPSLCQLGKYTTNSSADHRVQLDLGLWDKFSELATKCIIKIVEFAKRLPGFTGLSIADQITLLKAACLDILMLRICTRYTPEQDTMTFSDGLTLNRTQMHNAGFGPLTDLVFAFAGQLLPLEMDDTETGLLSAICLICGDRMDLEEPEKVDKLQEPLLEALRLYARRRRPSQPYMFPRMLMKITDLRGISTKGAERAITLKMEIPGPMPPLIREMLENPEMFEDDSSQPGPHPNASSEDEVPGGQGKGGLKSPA
Summary of the method: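 TRANS format measured activity of exogenous NR-GAL4 fusion (RARg) in transfected HepG2 liver cells after 24 h dosing. Induced reporter RNA was detected by RT-PCR/capillary electrophoresis fluorescence, analysed in the positive direction against DMSO.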

[8] = target: human Retinoid X Receptor beta (RXRb), RXRB (gene 6257) (UniProt P28702); assay: ATG_RXRb_TRANS: Attagene TRANS-FACTORIAL HepG2 Assay for human Retinoid X Receptor beta (RXRb) (AID 2283013; active = hit-call score of the fitted dose curve at least 0.9, where 1 is the maximum)
Summary of the method: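 Chimeric receptor-Gal4 activity was assessed in transiently transfected human HepG2 cells after 24 h exposure. Transcripts from GAL4-UAS reporters were quantified by fluorescent RT-PCR and capillary electrophoresis, with DMSO as negative control and baseline.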

[9] = read-out: E-selectin (Homo sapiens) (UniProt P16581); assay: BSK_3C_Eselectin: BioMAP Diversity Plus: 3C Assay for Eselectin Biomarker Activity (AID 2283015); conditions: primary human endothelial cells (HUVEC); actives raise or lower the signal;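 as to outcome: cell surface E-selectin protein quantified by ELISA 24 h after dosing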
Summary of the method: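 HUVEC, 3C stimulation; compound exposure 24 h; E-selectin by ELISA; gain- or loss-of-signal fitted bidirectionally vs DMSO baseline.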

[10] = read-out: Interleukin-1 alpha (IL1a), IL1A (gene 3552); assay: BSK_BE3C_IL1a: BioMAP Diversity Plus: BE3C Assay for Interleukin-1 alpha (IL1a) Biomarker Activity (AID 2283016); conditions: primary human bronchial epithelial cells; actives raise or lower the signal
Summary of the method: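 Signal from IL-1a ELISA, taken 24 h after chemical dosing of human bronchial epithelial cells, is compared with DMSO as baseline using bidirectional curve fitting.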

[11] = read-out: Monocyte Chemoattractant Protein-1 (MCP1), CCL2 (gene 6347); assay: BSK_4H_MCP1: BioMAP Diversity Plus: 4H Assay for Monocyte Chemoattractant Protein-1 (MCP1) Biomarker Activity (AID 2283018); conditions: primary human endothelial cells (HUVEC); actives raise or lower the signal
Summary of the method: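 Endothelial cells from umbilical vein were treated with test chemical, then after 24 h MCP-1 levels were quantified by ELISA; endpoint values came from bidirectional fitting with DMSO as baseline of activity.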

[12] = read-out: Human Leukocyte Antigen - DR isotype (HLADR), HLA-DRA (gene 3122); assay: BSK_3C_HLADR: BioMAP Diversity Plus: 3C Assay for Human Leukocyte Antigen - DR isotype (HLADR) Biomarker Activity (AID 2283019); conditions: primary human endothelial cells (HUVEC); actives raise or lower the signal;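 as to outcome: ELISA of cell-surface HLA-DR on HUVEC 24 h after dosing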
Summary of the method: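 HUVEC, 3C stimulation, 24 h post-dose; HLA-DR by ELISA; bidirectional curve fit vs DMSO baseline; gain or loss of signal scored.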

[13] = target: human Retinoic Acid Receptor beta (RARb), RARB (gene 5915) (UniProt P10826); assay: ATG_RARb_TRANS: Attagene TRANS-FACTORIAL HepG2 Assay for human Retinoic Acid Receptor beta (AID 2283004; active = hit-call score of the fitted dose curve at least 0.9, where 1 is the maximum)
human Retinoic Acid Receptor beta (RARb), RARB (gene 5915), sequence (P10826 whole entry, looked up, the tested form may be a part): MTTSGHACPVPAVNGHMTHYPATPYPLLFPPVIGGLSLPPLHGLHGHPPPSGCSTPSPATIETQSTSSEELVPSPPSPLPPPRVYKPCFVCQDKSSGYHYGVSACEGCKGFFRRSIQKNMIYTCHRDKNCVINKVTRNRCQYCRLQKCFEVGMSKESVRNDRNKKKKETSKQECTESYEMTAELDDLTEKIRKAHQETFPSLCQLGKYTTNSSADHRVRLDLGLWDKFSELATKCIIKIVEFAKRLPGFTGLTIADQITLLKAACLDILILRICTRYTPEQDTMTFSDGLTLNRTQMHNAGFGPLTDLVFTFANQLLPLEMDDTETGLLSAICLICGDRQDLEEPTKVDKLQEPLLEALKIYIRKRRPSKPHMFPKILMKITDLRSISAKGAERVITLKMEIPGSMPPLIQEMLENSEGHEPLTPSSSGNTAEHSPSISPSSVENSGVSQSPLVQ
Summary of the method: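 Readout is reporter mRNA induction: RNA reverse-transcribed, PCR-amplified, FAM-labelled, HpaI-cut and resolved by capillary electrophoresis. Transiently transfected HepG2 cells carrying exogenous NR–Gal4 chimeras were dosed for 24 h; activity fitted upward relative to DMSO.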

[14] = target: Peroxisome proliferator-activated receptor gamma (Homo sapiens) (UniProt P37231); assay: ATG_PPARg_TRANS: Attagene TRANS-FACTORIAL HepG2 Assay for human Peroxisome Proliferator-activated Receptor-gamma (PPARg) (AID 2283007; active = hit-call score of the fitted dose curve at least 0.9, where 1 is the maximum)
Peroxisome proliferator-activated receptor gamma (Homo sapiens), sequence (P37231 whole entry, looked up, the tested form may be a part): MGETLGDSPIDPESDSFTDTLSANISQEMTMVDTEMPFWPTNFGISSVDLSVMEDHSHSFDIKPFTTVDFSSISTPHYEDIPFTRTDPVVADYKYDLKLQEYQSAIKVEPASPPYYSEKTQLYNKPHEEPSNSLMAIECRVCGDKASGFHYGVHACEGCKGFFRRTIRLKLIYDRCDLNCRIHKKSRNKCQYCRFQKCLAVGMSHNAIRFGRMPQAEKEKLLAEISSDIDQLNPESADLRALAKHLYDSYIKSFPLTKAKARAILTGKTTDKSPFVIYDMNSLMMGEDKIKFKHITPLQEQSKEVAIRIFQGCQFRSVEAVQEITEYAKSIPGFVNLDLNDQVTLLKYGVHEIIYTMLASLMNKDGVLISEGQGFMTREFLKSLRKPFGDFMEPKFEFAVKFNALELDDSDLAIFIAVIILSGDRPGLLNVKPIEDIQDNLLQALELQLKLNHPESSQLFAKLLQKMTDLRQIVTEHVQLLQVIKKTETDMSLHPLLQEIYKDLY
Summary of the method: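 After 24 h of chemical exposure, transfected HepG2 cells carrying PPARγ-Gal4 chimera reporter constructs are lysed for RNA. Reporter transcripts are measured by RT-PCR and capillary electrophoresis with fluorescent labelling, and gain of signal is fitted versus DMSO.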

[15] = target: human RAR-related Orphan Receptor beta (RORb), RORB (gene 6096) (UniProt Q92753); assay: ATG_RORb_TRANS: Attagene TRANS-FACTORIAL HepG2 Assay for human RAR-related Orphan Receptor beta (RORb) (AID 2283010; active = hit-call score of the fitted dose curve at least 0.9, where 1 is the maximum)
human RAR-related Orphan Receptor beta (RORb), RORB (gene 6096), sequence (Q92753 whole entry, looked up, the tested form may be a part): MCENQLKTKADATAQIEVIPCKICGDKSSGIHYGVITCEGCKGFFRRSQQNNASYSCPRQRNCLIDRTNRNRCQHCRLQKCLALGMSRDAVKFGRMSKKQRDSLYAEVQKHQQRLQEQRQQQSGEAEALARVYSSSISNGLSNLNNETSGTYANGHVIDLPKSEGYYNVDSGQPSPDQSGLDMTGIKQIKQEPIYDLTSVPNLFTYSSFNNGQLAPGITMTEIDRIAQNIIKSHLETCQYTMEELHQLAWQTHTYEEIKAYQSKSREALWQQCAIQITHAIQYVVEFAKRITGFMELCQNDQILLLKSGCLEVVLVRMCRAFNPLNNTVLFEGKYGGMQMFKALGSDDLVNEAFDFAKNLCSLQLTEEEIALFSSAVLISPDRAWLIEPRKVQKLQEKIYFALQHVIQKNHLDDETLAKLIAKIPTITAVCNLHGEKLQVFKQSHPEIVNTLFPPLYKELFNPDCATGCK
Summary of the method: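 Transfect HepG2 with multiple GAL4-UAS reporter transcription units; dose chemicals for 24 h; isolate RNA, reverse-transcribe and PCR-amplify reporter sequences; label, digest and resolve fragments by capillary electrophoresis; fit increases relative to DMSO.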

[16] = target: Retinoic acid receptor alpha (Homo sapiens) (UniProt P10276); assay: ATG_RARa_TRANS: Attagene TRANS-FACTORIAL HepG2 Assay for human Retinoic Acid Receptor alpha (RARa) (AID 2283005; active = hit-call score of the fitted dose curve at least 0.9, where 1 is the maximum)
Summary of the method: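 HepG2 transiently transfected with multiplex GAL4-UAS reporter units including a human RARa–GAL4 chimera; 24 h compound exposure. Reporter mRNA quantified by RT-PCR, 6-FAM labeling and capillary electrophoresis; gain of signal versus DMSO.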

[17] = target: human RAR-related Orphan Receptor gamma (RORg), RORC (gene 6097) (UniProt P51449); assay: ATG_RORg_TRANS: Attagene TRANS-FACTORIAL HepG2 Assay for human RAR-related Orphan Receptor gamma (RORg) (AID 2283011; active = hit-call score of the fitted dose curve at least 0.9, where 1 is the maximum)
human RAR-related Orphan Receptor gamma (RORg), RORC (gene 6097), sequence (P51449 whole entry, looked up, the tested form may be a part): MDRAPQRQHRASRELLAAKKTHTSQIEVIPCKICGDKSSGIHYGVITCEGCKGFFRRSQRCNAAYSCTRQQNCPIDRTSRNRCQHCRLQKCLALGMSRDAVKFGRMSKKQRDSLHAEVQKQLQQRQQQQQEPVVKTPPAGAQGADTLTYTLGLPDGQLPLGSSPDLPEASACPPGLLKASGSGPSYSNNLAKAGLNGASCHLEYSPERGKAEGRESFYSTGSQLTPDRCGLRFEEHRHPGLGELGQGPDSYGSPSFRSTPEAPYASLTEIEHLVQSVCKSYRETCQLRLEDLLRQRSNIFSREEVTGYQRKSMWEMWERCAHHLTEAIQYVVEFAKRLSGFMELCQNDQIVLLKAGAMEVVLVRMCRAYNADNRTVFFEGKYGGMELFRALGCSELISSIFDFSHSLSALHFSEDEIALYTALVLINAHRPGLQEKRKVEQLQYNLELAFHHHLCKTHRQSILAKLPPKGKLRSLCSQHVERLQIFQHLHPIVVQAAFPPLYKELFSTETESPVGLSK
Summary of the method: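 Transient MRTU transfection of HepG2 (TRANS format, exogenous NR-Gal4 chimera). 24 h dosing. Total RNA → oligo(dT) RT → PCR → 6-FAM labelling → HpaI cut → CE. Gain vs DMSO.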

[18] = target: human Thyroid Receptor alpha (THRa1), THRA (gene 7067) (UniProt P10827); assay: ATG_THRa1_TRANS: Attagene TRANS-FACTORIAL HepG2 Assay for human Thyroid Receptor alpha (THRa1) (AID 2283014; active = hit-call score of the fitted dose curve at least 0.9, where 1 is the maximum)
human Thyroid Receptor alpha (THRa1), THRA (gene 7067), sequence (P10827 whole entry, looked up, the tested form may be a part): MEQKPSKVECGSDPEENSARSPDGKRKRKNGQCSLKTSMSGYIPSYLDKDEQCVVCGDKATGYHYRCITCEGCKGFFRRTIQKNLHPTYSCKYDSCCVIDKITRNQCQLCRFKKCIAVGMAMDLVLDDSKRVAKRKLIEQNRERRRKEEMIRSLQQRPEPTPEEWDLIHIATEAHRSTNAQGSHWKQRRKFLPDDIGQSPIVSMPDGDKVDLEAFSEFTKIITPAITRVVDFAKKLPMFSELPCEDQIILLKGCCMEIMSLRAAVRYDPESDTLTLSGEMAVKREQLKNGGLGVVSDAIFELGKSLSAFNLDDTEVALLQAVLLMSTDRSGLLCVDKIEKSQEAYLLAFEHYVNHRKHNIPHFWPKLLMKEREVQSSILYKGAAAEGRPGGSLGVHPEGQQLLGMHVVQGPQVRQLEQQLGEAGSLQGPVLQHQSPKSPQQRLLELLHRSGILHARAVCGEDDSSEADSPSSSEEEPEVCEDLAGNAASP
Summary of the method: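 Transient HepG2 transfection, NR-Gal4 chimera driving GAL4-UAS reporters; 24 h compound exposure; total RNA, oligo(dT) RT, PCR, fluorescent primer extension, capillary electrophoresis. Upward direction vs DMSO control.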

[19] = read-out: Monocyte Chemoattractant Protein-1 (MCP1), CCL2 (gene 6347); assay: BSK_3C_MCP1: BioMAP Diversity Plus: 3C Assay for Monocyte Chemoattractant Protein-1 (MCP1) Biomarker Activity (AID 2283017); conditions: primary human endothelial cells (HUVEC); actives raise or lower the signal
Summary of the method: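 HUVEC, 3C system; 24 h chemical exposure; MCP-1 by ELISA; bidirectional curve fit vs DMSO baseline.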

[20] = target: Retinoic acid receptor RXR-alpha (Homo sapiens) (UniProt P19793); assay: ATG_RXRa_TRANS: Attagene TRANS-FACTORIAL HepG2 Assay for human Retinoid X Receptor alpha (RXRa) (AID 2283012; active = hit-call score of the fitted dose curve at least 0.9, where 1 is the maximum)
Summary of the method: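 Measures exogenous chimeric NR-GAL4 activity in transfected HepG2 liver cells after 24 h of dosing. Induced reporter mRNA was detected by RT-PCR with capillary electrophoresis, and gain of signal was analysed against DMSO.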

E-selectin (Homo sapiens), sequence (P16581 whole entry, looked up): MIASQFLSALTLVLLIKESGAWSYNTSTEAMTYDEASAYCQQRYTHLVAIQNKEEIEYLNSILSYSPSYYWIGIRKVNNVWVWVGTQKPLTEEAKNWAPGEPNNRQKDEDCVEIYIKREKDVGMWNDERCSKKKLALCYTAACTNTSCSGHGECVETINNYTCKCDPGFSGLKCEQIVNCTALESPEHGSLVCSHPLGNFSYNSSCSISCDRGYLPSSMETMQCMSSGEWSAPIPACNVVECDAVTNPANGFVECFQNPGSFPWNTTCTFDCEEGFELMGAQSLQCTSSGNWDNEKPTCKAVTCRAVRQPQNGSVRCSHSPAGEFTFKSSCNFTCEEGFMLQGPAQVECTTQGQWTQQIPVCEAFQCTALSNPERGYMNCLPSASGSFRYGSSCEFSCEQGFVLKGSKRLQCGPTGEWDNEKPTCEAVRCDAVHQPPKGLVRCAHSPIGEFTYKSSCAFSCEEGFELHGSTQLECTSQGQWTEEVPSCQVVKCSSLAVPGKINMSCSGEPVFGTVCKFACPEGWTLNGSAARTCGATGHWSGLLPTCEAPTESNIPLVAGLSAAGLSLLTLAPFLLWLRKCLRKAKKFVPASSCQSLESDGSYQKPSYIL

## O=C(O)C(F)(F)OC(F)(F)C(F)(F)OC(F)(F)C(F)(F)OC(F)(F)F
[1]
  outcome: inactive
[2]
  AC50: 15.4 µM (active)
[3]
  outcome: inactive
[4]
  outcome: inactive
[5]
  outcome: inactive
[6]
  outcome: inactive
[7]
  outcome: inactive
[8]
  AC50: 13.2 µM (active)
[9]
  outcome: inactive
[10]
  outcome: inactive
[11]
  outcome: inactive
[12]
  outcome: inactive

## NS(=O)(=O)C(F)(F)C(F)(F)C(F)(F)C(F)(F)C(F)(F)C(F)(F)F
[1]
  AC50: 46.4 µM (active) and 20.3 µM (active)
[2]
  AC50: 28.2 µM (active)
[3]
  outcome: inactive
[4]
  outcome: inactive
[13]
  outcome: inactive
[5]
  AC50: 28.9 µM (active) and 49.6 µM (active)
[14]
  AC50: 50.5 µM (active)
[6]
  outcome: inactive
[7]
  outcome: inactive
[15]
  outcome: inactive
[9]
  outcome: inactive
[10]
  AC50: 31.6 µM (active)
  outcome: inactive
[11]
  outcome: inactive
[12]
  AC50: 22.6 µM (active) and 24.2 µM (active)

## NC(=O)C(F)(F)C(F)(F)C(F)(F)C(F)(F)C(F)(F)C(F)(F)C(F)(F)F
[1]
  outcome: inactive
[2]
  AC50: 86.9 µM (active)
[4]
  outcome: inactive
[13]
  outcome: inactive
[16]
  outcome: inactive
[5]
  outcome: inactive
[14]
  outcome: inactive
[6]
  outcome: inactive
[7]
  outcome: inactive
[15]
  outcome: inactive
[17]
  outcome: inactive
[18]
  outcome: inactive
[9]
  outcome: inactive
[10]
  outcome: inactive
[19]
  outcome: inactive
[11]
  outcome: inactive
[12]
  outcome: inactive

## Cc1cc(C)c(O)c(C(C)(C)C)c1
[1]
  AC50: 30.4 µM (active)
[2]
  outcome: inactive
[3]
  outcome: inactive
[4]
  AC50: 30.4 µM (active)
[5]
  AC50: 20 µM (active)
[14]
  outcome: inactive
[6]
  AC50: 16.2 µM (active)
[15]
  outcome: inactive
[17]
  outcome: inactive
[20]
  outcome: inactive
[8]
  AC50: 28.9 µM (active)
[18]
  outcome: inactive
[9]
  AC50: 28.9 µM (active)
[10]
  AC50: 32.6 µM (active)
[19]
  AC50: 29 µM (active)
[11]
  AC50: 30.7 µM (active)
[12]
  AC50: 15.8 µM (active)

## OCC(O)CC(F)(F)C(F)(F)C(F)(F)C(F)(F)C(F)(F)C(F)(F)C(F)(F)C(F)(F)F (stereo not given)
[1]
  outcome: inactive
[2]
  outcome: inactive
[3]
  outcome: inactive
[4]
  outcome: inactive
[13]
  outcome: inactive
[16]
  outcome: inactive
[5]
  outcome: inactive
[14]
  outcome: inactive
[6]
  outcome: inactive
[7]
  outcome: inactive
[15]
  outcome: inactive
[20]
  outcome: inactive
[18]
  outcome: inactive
[9]
  outcome: inactive
[10]
  outcome: inactive
[19]
  outcome: inactive
[11]
  outcome: inactive
[12]
  outcome: inactive

## CCN(CC)c1ccc(N=Nc2ccccc2)cc1
[1]
  AC50: 13 µM (active)
[2]
  outcome: inactive
[3]
  outcome: inactive
[4]
  outcome: inactive
[5]
  AC50: 12 µM (active)
[6]
  AC50: 4.22 µM (active)
[7]
  outcome: inactive
[9]
  outcome: inactive
[10]
  AC50: 20 µM (active)
[11]
  AC50: 13.2 µM (active)
[12]
  AC50: 11.5 µM (active)
